Source: PubChem BioAssay (NCI)
The panel holds about 79,000 compounds, 15% with a hit somewhere; the sample as a whole holds those more often. Cut-off read from the data, not from the text of the source: active = growth inhibition above about 70%; inactive = the rest.

Key:
[1] = NCI Yeast Anticancer Drug Screen. Data for the rad50 strain (AID 155);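 note: 0% = growth of vehicle-only cultures of the same strain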; details: S. cerevisiae rad50 strain growth inhibition; at 50.0 µM; hits give high values
Summary of the method: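 Yeast carrying a defined DNA repair defect were exposed to test compounds, and growth was compared with vehicle-treated controls to give percent inhibition.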

[2] = NCI Yeast Anticancer Drug Screen. Data for the mec2-1 strain (AID 157); details: S. cerevisiae mec2-1 strain, at 50.0 µM, hits give high values
Summary of the method: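 mec2-1 yeast strain, carrying an alteration in DNA damage repair or cell cycle control, was exposed to compounds; growth inhibition was measured relative to vehicle-treated controls.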

[3] = NCI Yeast Anticancer Drug Screen. Data for the sgs1 mgt1 strain (AID 161);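 note: 0% = growth of cultures given vehicle only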; details: S. cerevisiae sgs1 mgt1 strain, at 50.0 µM, hits give high values
Summary of the method: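 Compounds are added to genetically altered yeast, and growth is compared with cultures given vehicle alone to give percent inhibition.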

[4] = NCI Yeast Anticancer Drug Screen. Data for the cln2 rad14 strain (AID 165);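 note: 0% = growth equal to vehicle treated cultures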; details: S. cerevisiae cln2 rad14 strain, at 50.0 µM, hits give high values
Summary of the method: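 Yeast carrying cln2 and rad14 alterations (cell cycle control and DNA damage repair) were exposed to compounds. Growth inhibition was measured against vehicle-treated controls.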

[5] = NCI Yeast Anticancer Drug Screen. Data for the bub3 strain (AID 167); details: S. cerevisiae bub3 mutant strain, at 50.0 µM, hits give high values
Summary of the method: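 Compounds were applied to a genetically altered yeast strain carrying a cell-cycle control defect. Growth inhibition was scored against vehicle-treated controls.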

[6] = NCI Yeast Anticancer Drug Screen. Data for the mlh1 rad18 strain (AID 175); details: S. cerevisiae mlh1 rad18 strain growth inhibition; at 50.0 µM; hits give high values
Summary of the method: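 Growth inhibition of the yeast strain was measured after compound exposure and expressed relative to vehicle-treated controls. The strain carries defined defects in DNA damage repair.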

Measured: growth inhibition

COc1ccc(/C=C/c2cc(O)cc(OC3OC(CO)C(O)C(O)C3O)c2)cc1O (stereo not drawn)
inactive: [1] -2.4% | [2] 10.5% | [3] -5.5% | [4] 7.55% | [5] 8.7% | [6] 10.8%

COc1ccc(-c2c(O)c3cccc(-c4ccccc4)c3oc2=O)cc1
inactive: [1] 2.7% | [2] 6.7% | [3] -2.9% | [4] 2.95% | [5] 15% | [6] 7.5%

CCCC(=O)Nc1cccc(Cl)c1
inactive: [1] 16.2% | [2] 9.05% | [3] 8.85% | [4] 7.65% | [5] -0.75% | [6] 2.35%

COC1(OC)C2(Cl)CC(C(=O)O)C1(Cl)C(Cl)=C2Cl (stereo not drawn)
inactive: [1] 7.55% | [2] 3.85% | [3] 19.6% | [4] -51.7% | [5] -1.35% | [6] 13.7%

CC(=O)c1sc(/N=C\c2c(O)c3ccccc3oc2=O)nc1C
inactive: [1] -53.5% | [2] -49.6% | [3] -40.2% | [4] -3.25% | [5] -36.2% | [6] -33.8%

COC1=c2\cccc\c2=c2/cccc/c2=c2\cccc\c2=N\1
inactive: [1] 17.4% | [2] 13.1% | [3] 11.4% | [4] 12.2% | [5] 13.4% | [6] 17.5%

[CH3][Sn]([CH3])([N](c1ccccn1)c1ccccn1)[N](c1ccccn1)c1ccccn1
inactive: [1] -8.85% | [2] 2.7% | [3] 17% | [4] -17.3% | [5] -1.65% | [6] -21.4%

CCO/C=C1/C(=O)N(C)c2c1c(=O)n(C)c(=O)n2C
inactive: [1] -46.9% | [2] -0.25% | [3] -4.05% | [4] -14.3% | [5] -18.1% | [6] -5.15%

CCOCCC(=O)O
inactive: [1] 26.1% | [2] 6.3% | [3] -7% | [4] -5.3% | [5] 18.1% | [6] 6.15%

CCCCCCCCCCCCCCCCCCCCCCCCC(O)C(=O)O (stereo not drawn) (tested in a mixture with another compound)
inactive: [1] -33% | [2] -31.4% | [3] -2.4% | [4] -23.2% | [5] 7.7% | [6] -0.45%

COC(SC)(C(=O)O)c1cc(-c2c(Cl)cccc2Cl)no1 (stereo not drawn)
inactive: [1] -5.4% | [2] -6.8% | [3] -9.35% | [4] -11.4% | [5] 12.2% | [6] -1%

CC1=CC(=O)/C(=C/n2c(=S)[nH]c3ccc([N+](=O)[O-])cc32)C(=O)O1
inactive: [1] 2.1% | [2] -44.7% | [3] -9.5% | [4] 6.85% | [5] 6.6% | [6] -46.3%

CC(C)(C)c1ccc(O)c(C(O)c2cccnc2)c1 (stereo not drawn)
inactive: [1] 18.7% | [2] 16.6% | [3] 16.5% | [4] 13.9% | [5] 29.8% | [6] 39.2%

Cc1cc(C)n2nc3c4ccsc4ncc3c2n1
inactive: [1] -5.2% | [2] -5.45% | [3] -15.9% | [4] 2.45% | [5] 0.1% | [6] -6.8%

CCOC(=C[P+](c1ccccc1)(c1ccccc1)c1ccccc1)OCC
inactive: [1] -6.5% | [2] 20.8% | [3] 2.35% | [4] -9.5% | [5] -3.6% | [6] -36%

O=C(O)C(Nc1ccccc1)c1ccccc1 (stereo not drawn)
inactive: [1] 13.4% | [2] 3.75% | [3] 9.45% | [4] -21.9% | [5] 4.65% | [6] -6.95%

Nc1nn2c(nc(N)c3c(N)[nH]nc32)c1N=Nc1ccc(Br)cc1
inactive: [1] -1.35% | [2] 11.8% | [3] -4.95% | [4] 10.2% | [5] 13.2% | [6] 0.1%

O=C1CSC(c2cccc(O)c2O)N1c1nncs1 (stereo not drawn)
inactive: [1] 1.35% | [2] 0.25% | [3] 1.85% | [4] -6.9% | [5] 5.9% | [6] -5.35%

O=C(CCBr)NC(=O)OC/C=C\c1ccccc1
inactive: [1] 7.7% | [2] 34.8% | [3] 12.2% | [4] 8% | [5] 5.1% | [6] 15.2%

Cc1ccc2c(C)cc(=O)n(C)c2c1
inactive: [1] 4.7% | [2] 11.2% | [3] 9.6% | [4] 4.9% | [5] -0.25% | [6] 15.1%

CS(=O)(=O)OCCCCCCCCCOS(C)(=O)=O
inactive: [1] -10.9% | [2] -26.1% | [3] -3.6% | [4] -0.05% | [5] -18.8% | [6] -12.3%

COC1=NO[C@@H]2C=CO[C@H]12
inactive: [1] -8.2% | [2] -13.2% | [3] -5.05% | [4] -18.4% | [5] 8.35% | [6] 9.95%

CC(=O)N1CC(C)(C)c2c(C)c(O)c(C)c(C)c21
inactive: [1] -16.1% | [2] -22.3% | [3] -15.4% | [4] 17.1% | [5] 8.45% | [6] 0.3%

CCCCCCCCCCCCCCCCC1Cc2ccccc2C1
inactive: [1] -12.6% | [2] 8% | [3] -12.8% | [4] -12.1% | [5] -4.15% | [6] -7.6%

Cc1cc(NS(=O)(=O)c2ccc(NC(=O)c3ccc(Cl)c4c(Nc5ccc(S(N)(=O)=O)cc5)c5ccccc5nc34)cc2)no1
inactive: [1] 34% | [2] 36.8% | [3] 33.5% | [4] 46.2% | [5] 31.4% | [6] 68.1%

CCOC(=O)C1=C(C(=O)c2cccc3ccccc23)C(c2cccc([N+](=O)[O-])c2)C(C(=O)c2cccc3ccccc23)=C(C(=O)OCC)N1
inactive: [1] -12.9% | [2] -7.75% | [3] 13.7% | [4] -26.3% | [5] -45.6% | [6] -25.2%

CCOc1ccccc1NCN1C(=O)c2ccccc2C1=O
inactive: [1] -38.9% | [2] -35.1% | [3] -12.2% | [4] -8.65% | [5] -18.3% | [6] -20.1%

COC(=O)c1nc(=S)[nH]c(C(=O)OC)c1C(=O)/C=C/c1ccccc1
inactive: [1] 0.1% | [2] -1.7% | [3] 8.05% | [4] -14.2% | [5] -1.75% | [6] 11.8%

NC(=O)N1CCCC1
inactive: [1] -1.65% | [2] 13.1% | [3] -3.7% | [4] 7.7% | [5] 9.45% | [6] 2.15%

COc1ccc(C(CC(=O)c2ccccc2)C(=O)c2ccc3c(c2)OCO3)cc1 (stereo not drawn)
inactive: [1] -40% | [2] -50.5% | [3] -38.8% | [4] -12.7% | [5] -0.3% | [6] -31.6%

CC(=O)NO
inactive: [1] 22.1% | [2] -4.05% | [3] 12.1% | [4] -7.05% | [5] -4.6% | [6] 11.3%

COc1ccc(NC(=O)Oc2ccccc2C(N)=O)c(Cl)c1
inactive: [1] -2.05% | [2] 10.8% | [3] 3.65% | [4] 4.6% | [5] 18.4% | [6] 9.75%

CC(O)CC(=O)c1ccc(O)cc1 (stereo not drawn)
inactive: [1] -42% | [2] -41% | [3] -30.2% | [4] 1.7% | [5] -49.5% | [6] -41.3%

CCSC1C(N=[N+]=[N-])C(CO)OC1n1cnc2c(N)ncnc21 (stereo not drawn)
inactive: [1] 1.3% | [2] -3.2% | [3] 9.3% | [4] 10.9% | [5] -2% | [6] 4.7%

c1ccc(B2O[C@H]3CCCC[C@@H]3O2)cc1
inactive: [1] 2.15% | [2] 13.9% | [3] -1.3% | [4] 12.8% | [5] 1.25% | [6] 21.4%

CN(C)C(=N)N
inactive: [1] -28.9% | [2] 6.3% | [3] -27.4% | [4] -21.6% | [5] -0.7% | [6] -18.4%

CSc1nc(N(C)C)c2[nH]c(C)nc2n1
inactive: [1] 7.2% | [2] 9.5% | [3] -6.55% | [4] 36.6% | [5] 10.6% | [6] 31.6%

N#CCCCCCCC(N)=O
inactive: [1] 4.4% | [2] -0.9% | [3] 6.4% | [4] -1.25% | [5] -5.6% | [6] -16.2%
